Experimental data reported in PubChem BioAssay (EPA / NIEHS).
The source made the active and inactive calls. Rule for the calls: active = hit-call score of the fitted dose curve at least 0.9, where 1 is the maximum; inactive = score below 0.9.

Columns and labels:
Details in all cases: mRNA level, 48 h; actives raise or lower the signal
[1] = read-out: ATP-citrate lyase (ACLY), ACLY (gene 47); assay: LTEA_HepaRG_ACLY: Life Technologies and Expression Analysis (LTEA) Assay for ATP-citrate lyase (ACLY) using HepaRG (AID 2283466)
Method in brief: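 qRT-PCR readout of ACLY transcript after 48 h chemical treatment of HepaRG cells; expression normalized to three housekeeping genes. Eight-point half-log series, highest 100 uM, 0.5% DMSO vehicle. Gain or loss fitted against DMSO baseline.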

[2] = read-out: Peroxisomal acyl-coenzyme A oxidase 1 (ACOX1) gene, ACOX1 (gene 51); assay: LTEA_HepaRG_ACOX1: Life Technologies and Expression Analysis (LTEA) Assay for Peroxisomal acyl-coenzyme A oxidase 1 (ACOX1) gene using HepaRG (AID 2283467)
Method in brief: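 HepaRG, 48 h chemical exposure, 8-pt half-log series from 100 uM top, 0.5% DMSO vehicle, duplicates. Readout: ACOX1 mRNA by Fluidigm qRT-PCR, housekeeping-normalized; bidirectional fit vs DMSO baseline.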

[3] = read-out: Alkaline Phosphatase, Placental (ALPP) gene, ALPP (gene 250); assay: LTEA_HepaRG_ALPP: Life Technologies and Expression Analysis (LTEA) Assay for Alkaline Phosphatase, Placental (ALPP) gene using HepaRG (AID 2283468);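 for AC50: differentiated human HepaRG liver cells in serum-free induction medium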
Method in brief: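 qRT-PCR readout of ALPP mRNA (Fluidigm TaqMan), normalized to ACTB/GAPDH/POLR2A, after 48 h chemical exposure of HepaRG cells; 8-point half-log series, top 100 uM, 0.5% DMSO vehicle. Bidirectional curve fit versus DMSO baseline.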

[4] = read-out: Bcl-2 (BAX) gene, BAX (gene 581); assay: LTEA_HepaRG_BAX: Life Technologies and Expression Analysis (LTEA) Assay for Bcl-2 (BAX) gene using HepaRG (AID 2283470)
Method in brief: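 qRT-PCR read-out of BAX mRNA, normalized to three housekeeping genes, after 48 h chemical exposure of human HepaRG cells in serum-free induction medium; eight-point half-log series, top 100 uM, 0.5% DMSO vehicle; bidirectional fit versus DMSO.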

[5] = read-out: adenosine kinase (ADK) gene, ADK (gene 132); assay: LTEA_HepaRG_ADK: Life Technologies and Expression Analysis (LTEA) Assay for adenosine kinase (ADK) gene using HepaRG (AID 2283471)
Method in brief: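 ADK expression quantified by qRT-PCR, normalised to three housekeeping genes, after 48 h exposure of HepaRG cells to eight concentrations (top 100 uM, half-log steps, duplicate, 0.5% DMSO). Up- or down-regulation fitted relative to vehicle.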

[6] = read-out: Alpha-fetoprotein (AFP) gene, AFP (gene 174); assay: LTEA_HepaRG_AFP: Life Technologies and Expression Analysis (LTEA) Assay for Alpha-fetoprotein (AFP) gene using HepaRG (AID 2283472)
Method in brief: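 qRT-PCR (Fluidigm TaqMan) readout of AFP transcript, normalized to three housekeeping genes, fitted bidirectionally against 0.5% DMSO baseline. HepaRG cells received chemicals for 48 h in serum-free induction medium, top concentration 100 uM, half-log steps.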

BCL2L11 (gene 10018) = assay: LTEA_HepaRG_BCL2L11: Life Technologies and Expression Analysis (LTEA) Assay for Bcl-2 (BCL2L11) gene using HepaRG (AID 2283473)
Method in brief: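 HepaRG, 48 h exposure, 8-pt half-log series from 100 uM in 0.5% DMSO, duplicates; qRT-PCR (Fluidigm TaqMan) for BCL2L11, housekeeping-normalized; bidirectional curve fit relative to DMSO baseline.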

[7] = read-out: Apolipoprotein A-V (APOA5) gene, APOA5 (gene 116519); assay: LTEA_HepaRG_APOA5: Life Technologies and Expression Analysis (LTEA) Assay for Apolipoprotein A-V (APOA5) gene using HepaRG (AID 2283474)
Method in brief: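 HepaRG, 48 h chemical exposure in serum-free induction medium, 8-pt half-log series (top 100 uM), 0.5% DMSO vehicle, duplicates. Readout: APOA5 mRNA by qRT-PCR, housekeeping-normalized; bidirectional fit vs DMSO baseline.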

[8] = read-out: Apoptosis regulator Bcl-2 (Homo sapiens) (UniProt P10415); assay: LTEA_HepaRG_BCL2: Life Technologies and Expression Analysis (LTEA) Assay for Bcl-2 gene using HepaRG (AID 2283475);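 note: BCL2 transcript by TaqMan qRT-PCR normalised to ACTB GAPDH and POLR2A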
Method in brief: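 qRT-PCR read-out (Fluidigm TaqMan) of BCL2 transcript, normalised to three housekeeping genes, after 48 h chemical exposure of HepaRG cells; 8-point half-log series, top 100 uM, 0.5% DMSO vehicle. Gain or loss of signal fitted relative to DMSO baseline.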

Measured: AC50

Apoptosis regulator Bcl-2 (Homo sapiens), sequence (P10415 whole entry, looked up): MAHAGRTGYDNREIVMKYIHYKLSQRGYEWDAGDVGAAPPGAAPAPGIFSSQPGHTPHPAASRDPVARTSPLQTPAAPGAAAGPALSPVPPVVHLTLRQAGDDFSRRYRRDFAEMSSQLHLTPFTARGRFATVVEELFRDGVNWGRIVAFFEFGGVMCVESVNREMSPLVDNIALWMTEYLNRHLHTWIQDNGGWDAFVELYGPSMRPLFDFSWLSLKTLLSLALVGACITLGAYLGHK

Cc1ccccc1[N+](=O)[O-]
inactive: all assays above

CCSC(=O)N(CC)C1CCCCC1
inactive: all assays above

O=C(O)C(F)(F)C(F)(F)C(F)(F)C(F)(F)C(F)(F)F
active: [2] 9.92 µM
not listed: [5]
inactive: all other assays above

CCNc1nc(NC(C)C)nc(SC)n1
active: [3] 17.9 µM | [6] 50 µM
not listed: [5]
inactive: all other assays above

O=C(NC(=O)c1cc(F)c(F)cc1Cl)Nc1cc(F)ccc1N1CCC(C(=O)O)CC1
not listed: [5]
inactive: all other assays above

CC(C)(O)C(=O)Nc1ccc([N+](=O)[O-])c(C(F)(F)F)c1
active: [3] 0.0354 µM | BCL2L11 (gene 10018) 0.0415 µM | [7] 0.0349 µM
inactive: all other assays above

Nn1cnnc1
not listed: [5]
inactive: all other assays above

CCCCCCCCOC(=O)c1ccccc1C(=O)OCCCCCCCC
not listed: [5]
inactive: all other assays above

Oc1ccc(Cl)cc1Cl
not listed: [5]
inactive: all other assays above

CCOP(=S)(OCC)SCSC(C)(C)C
active: [6] 29.5 µM
not listed: [5]
inactive: all other assays above

O=C(O)C(F)(F)C(F)(F)C(F)(F)C(F)(F)C(F)(F)C(F)(F)C(F)(F)C(F)(F)C(F)(F)F
active: [1] 76.5 µM | [2] 78.4 µM | [3] 68.1 µM | [4] 12.6 µM | [6] 23 µM | BCL2L11 (gene 10018) 12.1 µM | [7] 30.8 µM
inactive: [8]

O=S(=O)(O)C(F)(F)C(F)(F)C(F)(F)C(F)(F)F
not listed: [5]
inactive: all other assays above

NS(=O)(=O)C(F)(F)C(F)(F)C(F)(F)C(F)(F)C(F)(F)C(F)(F)C(F)(F)C(F)(F)F
inactive: [3] | [4]
active: [1] 16.4 µM | [2] 14.9 µM | [5] 4.81 µM | [6] 11.4 µM | BCL2L11 (gene 10018) 4.05 µM | [7] 10 µM | [8] 2.79 µM

Cc1cc(-c2ccc(N)c(C)c2)ccc1N
active: [6] 34 µM
not listed: [5]
inactive: all other assays above

C[C@]12CCC(=O)C=C1CC[C@@H]1[C@@H]2CC[C@@]2(C)[C@H]1CC[C@]2(C)O
inactive: [2] | [4] | BCL2L11 (gene 10018)
active: [1] 45.8 µM | [3] 24.5 µM | [6] 63.6 µM | [7] 45.8 µM | [8] 10.9 µM

Cc1cccc(C)c1N
not listed: [5]
inactive: all other assays above

Cc1ccccc1CO[C@@H]1C[C@@]2(C(C)C)CC[C@]1(C)O2
not listed: [5]
inactive: all other assays above
